Results from PubChem BioAssay AID624206 (National Center for Advancing Translational Sciences (NCATS), 2012).
Activity calls are given as the source filed them. The call rests on the fitted dose curve; in most records, active means well fitted curve in the direction sought with a large enough effect; inconclusive means small, poorly fitted or top-dose-only effect, or another doubt; inactive means no such curve, though single readings can be large or run the other way.

Assay: Quantitative high throughput screen to test cell viability of anti-malarial compounds targeting the delayed death phenotype.
Conditions: HepG2 viability, CellTiter-Glo luminescence, 48 h
Source text: NIH Molecular Libraries Probe Production Network [MLPCN] NIH Chemical Genomics Center [NCGC] MLPCN Grant: R21 NS059500 Assay Provider: David Fidock and Eric Ekland, Columbia University The goal of this screen is to measuer the cytoxoxicity (against HepG2 cell line) of a set of anti-malarial compounds that target the delayed death pheonotype, by inhibiting the development of the apicoplast in the malarial parasite Plasmodium falciparum (described below) The biochemical processes that make this organelle essential for erythrocytic stage parasites are not well understood. However, antibiotics, such as azithromycin and tetracycline, which target the apicoplast translational machinery, have a potent antimalarial effect. […] We have developed a cell-based assay that measures parasite growth based on the expression of an integrated copy of a firefly luciferase reporter. To detect small molecules that cause this 'delayed death' phenotype, erythrocytes infected with the luciferase-expressing parasites were incubated with compounds for either one or two generations, corresponding to 48 and 96 hours, respectively. Compounds that inhibit parasite growth in the second generation, but not the first, should be enriched in antimalarials that target the apicoplast. Growth inhibition is detected by a decrease in luciferase activity
Cells were plated at a density of 2000 cells/well/5uL in 1536 well white tissue culture plate with culture medium. Triplicate plates were prepared. Plates were incubated at 37C, 5% CO2 for 5 hours and then 23nL of compounds and positive control were transferred to the assay plates. Tetraoctylammonium bromide was added as a positive control. Plates were then incubated at 37C, 5% CO2 for 48 hours. 5 uL of CellTitler-Glo buffer was added to each well and then incubated for 30 min at room temperature. Luminescence was measured using ViewLux (1 second, slow, 2X).

SMILES | max response
O=C(CNC(=O)C1CCCCC1)OC(C(=O)c1ccccc1)c1ccccc1 (stereo not given) | 20.4% (inactive)
CC(=O)NC[C@@H]1CN(c2ccc(N3CCOCC3)c(F)c2)C(=O)O1 | 12.4% (inactive)
Cc1ccc(S(=O)(=O)Nc2ccc(C(=O)Nc3ccncc3)cc2)cc1 | 5.11% (inactive)
Cc1ccc(-n2c(-c3ccc(Cl)cc3)c[n+]3c2CCC3)cc1 | -10.3% (inactive)
COc1ccc(NC(=S)N2CCC(Cc3ccccc3)CC2)cc1OC | 0.57% (inactive)
CCCc1cc(=O)oc2cc(OC(C)C(=O)NCc3ccccn3)c(Cl)cc12 (stereo not given) | 11.2% (inactive)
CCOc1ccc(S(=O)(=O)Nc2cc(S(=O)(=O)N(CC)CC)ccc2N2CCCC2)cc1 | -26.9% (inactive)
CCOc1ccc(NC(=O)C[n+]2ccc(N(C)C)cc2)cc1 | 8.12% (inactive)
O=C(CSc1ccc(-c2cccnc2)nn1)Nc1ccccc1C(F)(F)F | 0.59% (inactive)
CN(C)S(=O)(=O)c1cc(NC(=O)C2=COCCO2)ccc1Cl | 13.5% (inactive)
COc1ccc(CNC(=O)C2CCC(CNS(=O)(=O)c3cccc4cccnc34)CC2)cc1 (stereo not given) | 4.48% (inactive)
COCCNC(=O)c1cccc(OC2CCN(Cc3cccc(SC)c3)CC2)c1 | -0.53% (inactive)
Cc1sc2nc[nH]c(=O)c2c1-c1ccc(Cl)cc1 | 3.87% (inactive)
COc1ccc2c(ccc[n+]2CC(=O)c2ccccc2)c1 | 5.11% (inactive)
O=C(NCc1cccnc1)c1ccc(NS(=O)(=O)c2ccccc2)cc1 | -0.715% (inactive)
CC(C)C(=O)NCCSc1c[nH]c2ccccc12 | -11.2% (inactive)
Brc1cccc(OCCCCN2CCCCC2)c1 | -6.02% (inactive)
CN(C)c1ccc(CN(C(=O)c2ccccc2Br)C2CCS(=O)(=O)C2)cc1 (stereo not given) | 14.8% (inactive)
COc1ccc(Nc2nnc(-c3ccc(C)cc3)c3ccccc23)cc1C(=O)N1CCCCC1 | -6.06% (inactive)
CCOc1ccc(C(=O)Nc2ccc(N3CCN(C)CC3)cc2)cc1 | 8.06% (inactive)

SMILES | max response
CCc1nc(SCC(=O)Nc2ccc(N(C)C)cc2)n[nH]1 | 1.4% (inactive)
COc1ccc2cc3cc(C(=O)Nc4ccc5c(c4)OCO5)oc3nc2c1 | -29.2% (inactive)
COc1cccc(CN2CCN(c3nc4nonc4nc3N3CCCCC3)CC2=O)c1 | 15.7% (inactive)
CO[C@H]1[C@H](O[C@H]2O[C@@H](C)[C@@H](O[C@@H]3C[C@](C)(O)[C@H](O)[C@H](C)O3)[C@@H](N(C)C)[C@@H]2O)[C@@H](CC=O)C[C@@H](C)[C@@H](O[C@H]2CC[C@H](N(C)C)[C@H](C)O2)/C=C\C=C/C[C@@H](C)OC(=O)C[C@H]1O | 5.01% (inactive)
CO[C@@H]1[C@@H](OC2OC(C)C(OC3CC(C)(O)C(OC(=O)CC(C)C)C(C)O3)C(N(C)C)C2O)[C@@H](CC=O)C[C@@H](C)C(=O)/C=C\C2O[C@H]2C[C@@H](C)OC(=O)C[C@H]1OC(C)=O (stereo not given in full) | 14.6% (inactive)
c1csc(CNc2ncnc3nc[nH]c23)c1 | 12.9% (inactive)
Cc1ccc(CN2CCC(n3nccc3NC(=O)c3ccccc3C)CC2)o1 | 13.2% (inactive)
COc1ccc(C(=O)N2CCN(S(=O)(=O)c3ccc(C)cc3C)CC2)cc1OC | -11.6% (inactive)
CCN(CC)C(=O)COc1coc(CN2CCN(c3cccc(Cl)c3)CC2)cc1=O | 3.88% (inactive)
COc1ccccc1N1CCN(CCC(=O)Nc2ccc(F)cc2)CC1 | 6.7% (inactive)
Clc1ccc(-c2c[n+](Cc3ccc(Cl)cc3Cl)c3n2CCCCC3)cc1 | -16.1% (inactive)
COc1ccc(NC(=O)NC2CCCCCCC2)c(OC)c1 | -2.67% (inactive)
CC1=Nc2cc(C(=O)N3CCCC3)ccc2Sc2ccc(C)cc21 | 5.45% (inactive)
CCOC(=O)c1ccc2c(c1)n(CC)c(/C=C/N(C)c1ccccc1)[n+]2CC | -1.94% (inactive)
CCCCN(CCCNC(=O)C1CCN(C(=O)c2cc3sccc3n2C)CC1)Cc1ccccc1 | 0.234% (inactive)
O=C(c1ccc([N+](=O)[O-])cc1)n1nc(-c2ccccc2)nc1NCc1ccc(F)cc1 | 17.5% (inactive)
O=C(Nc1ccccc1N1CCOCC1)c1cccc(S(=O)(=O)N2CCOCC2)c1 | 0.827% (inactive)
CCC(=O)OC1C(N(C)C)CC(C)O[C@H]1O[C@H]1[C@H](C)[C@@H](O[C@H]2CC(OC)[C@@H](O)C(C)O2)[C@H](C)C(=O)O[C@@H](CC)[C@](C)(O)[C@@H](O)[C@H](C)C(=O)[C@@H](C)C[C@]1(C)O (stereo not given in full) | 10.5% (inactive)
CCCCN(CCCNC(=O)c1ccc(CS(=O)(=O)c2ccc(OC)cc2)o1)Cc1ccccc1 | -1.11% (inactive)
N#Cc1cccc(NC(=O)Cn2c3[n+](c4ccc(C(F)(F)F)cc42)CCCCC3)c1 | 14.7% (inactive)
